Assay results as given in PubChem BioAssay (NCATS).
Values joined by “and” are separate entries in the source; they are usually repeats but may differ in a detail not shown here. Equal entries are not always repeated. Inconclusive results are not listed. Active and inactive are the calls of the source. Unless noted, calls come from the whole dose curve; as a rule, active = well fitted curve in either direction with a large enough effect (not every such curve was filed as active); inconclusive = small, poorly fitted or top-dose-only effect, or another doubt; inactive = flat fitted curve, though single readings scatter.

Assays:
[1] = Cell Viability - BJ (AID 421; calls by dose curve;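 note: potency is the fitted concentration of half-maximal effect; cells exposed to compound for 40 hours at 37 °C before readout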); conditions: BJ fibroblast viability, qHTS
Procedure, shortened: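 Cytotoxicity in human BJ foreskin fibroblasts is scored as loss of cellular ATP after a 40-hour exposure, measured by luciferase luminescence. Controls are DMSO and 100 uM tamoxifen.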

[2] = Cell Viability - Jurkat (AID 426;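 active = dose-dependent loss of cell ATP signal giving a full or clear fitted curve, ranked by lower potency value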; note: potency is the fitted concentration of half-maximal effect); conditions: qHTS
Procedure, shortened: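 Jurkat (clone E6-1, human T-cell leukemia) cells, 5000/well in complete medium, were exposed to compound for 40 hr at 37 °C. Viability was read as intracellular ATP by CellTiter-Glo luminescence; AC50 came from Hill fits of concentration-response data.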

[3] = Cell Viability - Hek293 (AID 427;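 active = compounds whose dose-response curve shows a full or clear partial loss of cell viability, called from curve shape rather than a numeric limit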;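 note: potency is the fitted concentration of half-maximal effect; cells exposed to compound for 40 hours at 37 °C before reading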); conditions: qHTS
Procedure, shortened: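 qHTS, human embryonic kidney (adenovirus-transformed) cells; 40 hr cpd, 37 °C; CellTiter-Glo ATP luminescence. Norm: DMSO = 0, 100 uM tamoxifen = 100% inhibition. Hill-fit AC50.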

[4] = Cell Viability - HepG2 (AID 433; calls by dose curve;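 note: potency is the fitted concentration of half-maximal effect; potency for ATP loss meaning cytotoxicity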); conditions: qHTS
Procedure, shortened: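 Cytotoxicity is scored as loss of intracellular ATP in HepG2 cells exposed to compounds for 40 h. Concentration-response curves, normalized to DMSO and 100 uM tamoxifen, give AC50 values.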

[5] = Cell Viability - MRC5 (AID 434; calls by dose curve;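 note: potency is the fitted concentration of half-maximal effect; potency reflects cytotoxicity seen as loss of intracellular ATP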); conditions: MRC5 lung fibroblast viability, qHTS
Procedure, shortened: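 MRC5 normal human lung fibroblasts (1500/well) were treated with compounds for 40 hr at 37 °C in complete medium, and viable cells were measured as intracellular ATP by CellTiter-Glo luminescence. AC50 came from Hill fits, normalized to DMSO and 100 uM tamoxifen.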

[6] = Cell Viability - SK-N-SH (AID 435; calls by dose curve;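 note: potency is the fitted concentration of half-maximal effect; compound exposure lasted 40 h at 37 °C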); conditions: SK-N-SH neuroblastoma cell viability qHTS
Procedure, shortened: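 Cells seeded at 1500 per well and incubated 5 hr at 37 °C. Compound added, then 40 hr at 37 °C. CellTiter-Glo added, 20 min at room temperature, luminescence read.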

[7] = molecular target: Mitogen-activated protein kinase 10 (Mus musculus) (UniProt Q61831); experiment: JNK3 AlphaScreen Assay (AID 530); conditions: JNK3 lysate, c-Jun phosphorylation; series mostly up to 57.1 µM;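 note: kinase came from lysate of stimulated human HepG2 cells; signal reports phosphorylation of biotinylated GST-cJun 1-79 at Ser73 with 10 µM ATP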
Procedure, shortened: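 JNK3 came from HepG2 lysates pre-activated with IL-1beta and TNF-alpha and phosphorylated biotinylated GST-cJun (1-79) at 10 uM ATP, pH 7.6, room temperature. Compounds were titrated. AlphaScreen signal used anti-phospho-cJun (Ser73) antibody.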

[8] = Cell Viability - N2a (AID 540; active = well fitted curve in the direction sought with a large enough effect; an effect the other way counts as inactive or inconclusive; note: nearly all actives have a fitted effect of over 45% in size); conditions: N2a mouse neuroblastoma cell viability; series mostly up to 92.2 µM
Procedure, shortened: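 Mouse neuroblastoma N2a cells (1500/well) were preincubated 5 hr at 37 °C, then exposed to compounds for 40 hr at 37 °C in complete medium. Viability was read as intracellular ATP by CellTiter-Glo luminescence; AC50 from Hill fits.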

[9] = Cell Viability - NIH 3T3 (AID 541; active = well fitted curve in the direction sought with a large enough effect; an effect the other way counts as inactive or inconclusive; note: nearly all actives have a fitted effect of over 25% in size); conditions: NIH 3T3 cell viability, qHTS; series mostly up to 92.2 µM
Procedure, shortened: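 NIH 3T3 mouse embryo fibroblasts (1000 cells/well) were plated in complete medium and treated with compound for 40 hr at 37 °C. Viability was read as intracellular ATP by CellTiter-Glo luminescence; AC50 values came from Hill-equation fits of concentration-response data.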

[10] = Cell Viability - HUV-EC-C (AID 542; active = well fitted curve in the direction sought with a large enough effect; an effect the other way counts as inactive or inconclusive; note: nearly all actives have a fitted effect of over 35% in size); conditions: HUV-EC-C endothelial cell viability, qHTS; series mostly up to 92.2 µM
Procedure, shortened: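 HUV-EC-C normal human vascular endothelial cells, 1000 cells/well, pre-incubated 5 hr at 37 °C, then exposed to compounds for 40 hr at 37 °C in complete medium. Viability measured as intracellular ATP by CellTiter-Glo luminescence; AC50 from Hill fits.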

[11] = Cell Viability - H-4-II-E (AID 543; active = well fitted curve in the direction sought with a large enough effect; an effect the other way counts as inactive or inconclusive; note: nearly all actives have a fitted effect of over 35% in size); conditions: H-4-II-E rat hepatoma viability; series mostly up to 92.2 µM
Procedure, shortened: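 Rat hepatoma H-4-II-E cells (1500/well) were plated, incubated 5 hr at 37 °C, then exposed to compounds for 40 hr at 37 °C. Cellular ATP was read by CellTiter-Glo luminescence; AC50 came from Hill-equation fits of concentration-response data.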

[12] = Cell Viability - SH-SY5Y (AID 544; active = well fitted curve in the direction sought with a large enough effect; an effect the other way counts as inactive or inconclusive; note: nearly all actives have a fitted effect of over 55% in size); conditions: SH-SY5Y neuroblastoma cell viability; series mostly up to 92.2 µM
Procedure, shortened: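 Human neuroblastoma SH-SY5Y cells (1500/well) in complete medium were exposed to compounds for 40 hr at 37 °C; intracellular ATP was then quantified by CellTiter-Glo luminescence after 20 min at room temperature. AC50 came from Hill-equation concentration-response fits.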

[13] = Cell Viability - Renal Proximal Tubule (AID 545; active = well fitted curve in the direction sought with a large enough effect; an effect the other way counts as inactive or inconclusive; note: nearly all actives have a fitted effect of over 40% in size); conditions: renal proximal tubule cells viability, primary cells of rat origin; series mostly up to 91.7 µM
Procedure, shortened: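 Cytotoxicity is scored as a concentration-dependent drop in cellular ATP in primary rat renal proximal tubule cells exposed for 40 hr. AC50 derives from Hill modelling.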

[14] = Cell Viability - Mesenchymal (AID 546; active = well fitted curve in the direction sought with a large enough effect; an effect the other way counts as inactive or inconclusive;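 note: cells exposed to compound for 40 hours before reading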); conditions: mesenchymal cells viability, qHTS; series mostly up to 91.7 µM
Procedure, shortened: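 Normal human renal glomerulus-derived kidney mesenchymal cells, 1000 per well in complete medium, were treated with compounds for 40 hr at 37 °C. Viability was read as intracellular ATP by CellTiter-Glo luminescence; AC50 values came from Hill-equation fits of qHTS concentration-response data.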

[15] = AP1 Signaling Pathway (AID 357); conditions: ME-180 AP-1-bla reporter, EGF-induced, beta-lactamase ratio, 5 h; series mostly up to 38 µM;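 note: ME-180 reporter cells stimulated with EGF at its EC50 level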
Procedure, shortened: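 Beta-lactamase reporter under AP-1 response element, ME-180 background. Stimulus: EC50 EGF. Compound exposure 5 h, 37 °C. Detection: CCF4, 2.5 h RT, 460/530 nm. Values: AC50 from titration.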

[16] = molecular target: Cytochrome P450 1A2 (Homo sapiens) (UniProt P05177); experiment: p450-cyp1a2 (AID 410; calls by dose curve); conditions: recombinant CYP1A2, luciferin-ME demethylation, luminescence; series mostly up to 57 µM
Procedure, shortened: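 Human CYP1A2 (20nM) demethylated Luciferin-ME at its Km (100uM) in 100mM KPO4. After 10 min compound preincubation, NADPH regeneration ran the reaction 60 min at room temperature. Luciferin was read by luminescence, normalized to 57 uM furafylline.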

[17] = NFAT Signaling Pathway (AID 444); conditions: Jurkat NFAT-bla M1, carbachol, beta-lactamase ratio, 5 h; series mostly up to 17.2 µM;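 note: carbachol stimulus at about its EC50 of 1 µM final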
Procedure, shortened: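 Jurkat cells carrying an NFAT-driven β-lactamase reporter and co-transfected muscarinic M1 receptor were treated with compound plus carbachol (1 uM final, an EC50 level) for 5 h at 37 °C. CCF4 loading followed for 1 h at RT; 460/530 nm ratio gave %activity.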

[18] = Stat Signaling Pathway (AID 446); conditions: ME-180 SIE beta-lactamase reporter, IL-6 stimulated, 5 h; series mostly up to 17.2 µM;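 note: ME-180 cervical cancer cells given 40 pM IL-6 alongside compound; SIE-controlled beta-lactamase reporter measured as 460/530 nm FRET emission ratio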
Procedure, shortened: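 Screening format detects activators and inhibitors alike: ME-180 SIE-bla cells stimulated at 40 pM IL-6 for 5 hrs with compound, then dual-emission beta-lactamase read at 405 nm excitation.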

[19] = molecular target: Glucocorticoid receptor (Homo sapiens) (UniProt P04150); experiment: GR-GFP Redistribution (AID 450;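 active = compounds whose dose series gives a full or clear partial fitted curve of increased nuclear translocation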; note: potency is the fitted concentration of half-maximal effect); conditions: U2OS GR-GFP nuclear translocation, laser cytometry, 2 h
[20] = molecular target: Glucocorticoid receptor (Homo sapiens) (UniProt P04150); experiment: GR-EFC Redistribution (AID 451; calls by dose curve; note: potency is the fitted concentration of half-maximal effect); conditions: CHO-K1 GR-EFC translocation, beta-gal luminescence, 2 h
Procedure, shortened: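 CHO-K1 cells stably expressing nuclear-localized β-gal enzyme acceptor and GR fused C-terminally to the enzyme donor fragment; ligand-driven nuclear translocation restores β-gal by complementation. Compounds titrated up to 46 uM final, 2 h at 37 °C; luminescence read.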

Measured: Potency

Chain of Glucocorticoid receptor (Homo sapiens) (P04150 whole entry, looked up, the tested form may be a part): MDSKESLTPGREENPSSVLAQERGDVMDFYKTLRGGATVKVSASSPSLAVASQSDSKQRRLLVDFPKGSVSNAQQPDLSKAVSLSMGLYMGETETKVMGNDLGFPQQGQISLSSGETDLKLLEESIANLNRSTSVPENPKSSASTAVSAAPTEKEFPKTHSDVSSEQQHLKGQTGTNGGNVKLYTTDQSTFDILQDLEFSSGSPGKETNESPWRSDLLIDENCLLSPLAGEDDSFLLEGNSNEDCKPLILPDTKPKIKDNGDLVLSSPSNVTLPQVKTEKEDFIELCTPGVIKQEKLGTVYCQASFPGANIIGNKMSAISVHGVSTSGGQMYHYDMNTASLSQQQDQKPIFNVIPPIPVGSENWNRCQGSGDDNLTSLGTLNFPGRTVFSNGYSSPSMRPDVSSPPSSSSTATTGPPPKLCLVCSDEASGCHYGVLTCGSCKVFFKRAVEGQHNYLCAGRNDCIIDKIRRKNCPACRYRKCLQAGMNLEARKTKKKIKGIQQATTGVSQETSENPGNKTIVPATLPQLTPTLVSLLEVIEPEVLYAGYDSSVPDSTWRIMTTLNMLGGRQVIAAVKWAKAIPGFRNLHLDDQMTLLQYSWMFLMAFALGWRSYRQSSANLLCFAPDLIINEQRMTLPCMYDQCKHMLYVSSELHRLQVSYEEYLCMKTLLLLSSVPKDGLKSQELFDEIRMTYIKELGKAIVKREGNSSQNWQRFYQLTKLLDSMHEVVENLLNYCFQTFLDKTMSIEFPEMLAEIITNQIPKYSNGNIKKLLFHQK
Chain of Cytochrome P450 1A2 (Homo sapiens) (P05177 whole entry, looked up): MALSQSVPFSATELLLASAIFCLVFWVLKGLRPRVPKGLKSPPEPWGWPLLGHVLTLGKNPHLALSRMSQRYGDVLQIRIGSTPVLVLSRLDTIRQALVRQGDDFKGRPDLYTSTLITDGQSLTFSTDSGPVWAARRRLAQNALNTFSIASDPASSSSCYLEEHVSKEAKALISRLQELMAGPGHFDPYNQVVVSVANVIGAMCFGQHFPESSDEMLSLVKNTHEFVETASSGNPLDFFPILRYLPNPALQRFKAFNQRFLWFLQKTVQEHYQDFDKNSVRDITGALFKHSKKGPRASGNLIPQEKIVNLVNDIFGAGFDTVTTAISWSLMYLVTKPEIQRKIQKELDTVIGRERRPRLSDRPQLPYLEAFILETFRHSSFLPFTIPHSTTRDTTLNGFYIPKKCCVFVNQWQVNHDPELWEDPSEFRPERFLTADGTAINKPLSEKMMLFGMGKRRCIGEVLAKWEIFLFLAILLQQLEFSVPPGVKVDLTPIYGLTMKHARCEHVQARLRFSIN

C=C1C[C@]23C[C@@]1(O)CC[C@H]2[C@@]12C=C[C@H](O)[C@@](C)(C(=O)O1)[C@H]2[C@@H]3C(=O)O
inactive: [1] > 92 µM | [2] > 92 µM | [3] > 92 µM | [4] > 92 µM | [5] > 92 µM | [6] > 92 µM | [7] | [8] | [9] | [10] | [11] | [12] | [13] | [14]

CCc1cccc2c3c([nH]c12)[C@@](CC)(CC(=O)O)OCC3
inactive: [15] | [16] | [17] | [18] | [7]

CCN1CCN(C(=O)N[C@@H](C(=O)N[C@@H]2C(=O)N3[C@@H]2SC(C)(C)[C@@H]3C(=O)O)c2ccccc2)C(=O)C1=O
inactive: [17] | [18]

CC(C)C[C@H](NC(=O)[C@@H]1O[C@H]1C(=O)O)C(=O)NCCCCN=C(N)N
inactive: [15] | [16] | [17] | [18] | [19] > 46 µM and > 20.6 µM | [20] > 46 µM | [7]

COc1ccc(CCC(=O)c2c(O)cc(O[C@@H]3O[C@H](CO)[C@@H](O)[C@H](O)[C@H]3O[C@@H]3O[C@@H](C)[C@H](O)[C@@H](O)[C@H]3O)cc2O)cc1O
inactive: [1] > 92 µM | [2] > 92 µM | [3] > 92 µM | [4] > 92 µM | [5] > 92 µM | [6] > 92 µM | [7] | [8] | [9] | [10] | [11] | [12] | [13] | [14]

C[C@]1(C2CCCC2)Cc2cc(OCC(=O)O)c(Cl)c(Cl)c2C1=O
inactive: [15] | [16] | [17] | [18] | [19] > 46 µM | [20] > 46 µM | [7]
